Each structure is given as a SMILES string. The panel holds about 83,000 compounds, 20% with a hit somewhere; the sample as a whole holds those more often.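 Assay: single dose, 48 h. Readout: percent growth (0 = no net growth; negative = cell death). Active: <10.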 A number with no mark means an inactive call. The source made the active and inactive calls.

In the test the test system is M14 melanoma. As to the kind of experiment: NCI-60 one-dose screen, 48 h (100 = growth as untreated, 0 = no growth, -100 = all killed). To be noted: 10 µM.
As for `CCCCCCCNc1nc(C=O)ncc1-c1ccc(C(F)(F)F)cc1`, the growth is 102%.

Consider `C#Cc1ccc(-n2c(/C=C/c3ccc4ccccc4n3)nc3ncccc3c2=O)cc1`, for which the growth is -19% (active).

As for `O=C1c2ccc3c4c(ccc(c24)C(=O)N1CCNCc1ccccc1)C(=O)N(CCNCc1ccccc1)C3=O`, the growth is -62.3% (active).

`CCN(CC)Cc1cc(Nc2ccnc3cc(Cl)ccc23)ccc1OC`: the growth was 7.19% (active).

`Nc1ccc2c(c1)C1(CCC2)NC(=O)NC1=O` (centres undefined): the growth was 100%.

`O=C(Nc1cccc(Cl)c1)Nc1nccs1`: the growth was 89.3%.

For `N=C(N)c1ccc(-c2ccc(-c3cccs3)s2)s1`, the growth was -79.5% (active).

For the compound `O=C1NC(=O)N(Cc2ccccc2)CC1Br` (centres undefined), the growth is 11.4%.

`COc1cc(C(=O)N2CCN(c3ccccc3OC)CC2)c(N)cc1OCCCN1CCN(c2ccccc2OC)CC1`: the growth was 85.2%.

In the case of `CN(C)CCN=c1nc2c(c(N)n1-c1ccccc1)c(=S)n(-c1ccccc1)c(=S)n2-c1ccccc1`, the growth is -84.4% (active).

Regarding `CCOC(=O)c1ccc(NC(=O)Nc2ncc(Cl)cc2Cl)cc1`, the growth is 94.7%.

Regarding `CN(C)N=Nc1nn(C(=O)Nc2ccc(Cc3ccccc3)cc2)c2ccccc12`, the growth was 20.4%.

As to `CC(=O)N(C)c1ccc(Nc2ccc(Nc3ccc(N(C)C(C)=O)cc3)c3c2C(=O)c2ccccc2C3=O)cc1`, the growth was 86.1%.

Turning to `CCOC(=O)C1(CC(C)C)CCOC1=O` (centres undefined), the growth is 106%.

With `COc1ccc2c(c1)nc(N)c1c3cccnc3cn21`, the growth was 9.28% (active).

As to `CSCCCNC(=O)c1ccc2c(c1)/C(=C/c1[nH]c(C)cc1C)C(=O)N2`, the growth was 8.79% (active).

For `COc1cc(Cl)cc(-c2nn(-c3cccc(NC(=O)Nc4ccc(Cl)c(Cl)c4)c3)cc2-c2ccncc2)c1`, the growth was 18.7%.

In the case of `CC1=C(N2CCOCC2)C(N2CCOCC2)=C(C)C(=O)C1=O`, the growth is 103%.

Turning to `COc1cc(-c2nc(Nc3nc4ccccc4s3)[nH]c(=O)c2C#N)cc(OC)c1O`, the growth is 96.3%.

Take `COc1ccc(CN2CCC(N3CCCC3=O)c3cc(Cl)ccc32)cc1` (centres undefined): the growth was 97%.

With `CC(=O)O[C@]1(C)CC[C@H]2[C@H](CNCCc3ccc(Cl)cc3)C(=O)O[C@@H]2C2=C(C)C(=O)C[C@H]21`, the growth was 88.4%.

For `COc1ccc(-c2nn(-c3cccc(NC(=O)Nc4cc(C(F)(F)F)cc(C(F)(F)F)c4)c3)cc2-c2ccncc2)cc1Cl`, the growth was -34.1% (active).

For the compound `CN(CCc1ccccn1)c1ccccc1`, the growth was 100%.

As to `COc1ccc(N=C2C(=Nc3ccc(OC)cc3)N(c3ccc(N(C)C)cc3)C(=S)N2c2ccc(OC)cc2)cc1`, the growth was 65.3%.

Regarding `COc1cc2nc(Nc3cccc(NC(C)=O)c3)nc(N)c2cc1OC`, the growth is 107%.

For the compound `C#Cc1ccc(-n2c(/C=C/c3ccc(Cl)c(F)c3)nc3ncccc3c2=O)cc1`, the growth is -9.7% (active).

Take `COc1cccc(Cn2c(-c3nonc3N)nc3ccccc32)c1`: the growth is 20.4%.

Regarding `c1ccc([I+]c2ccccc2)cc1`, the growth is 72.5%.

Regarding `O=C(c1cccs1)c1ccccc1Cc1ccccc1`, the growth was 118%.

Take `COc1ccc(-c2ccc(-c3ccc(C(=N)N)cn3)o2)cc1`: the growth was 75.3%.

Consider `Nc1c(C(=O)Nc2cccc3ccccc23)sc2nc3c(cc12)C(=O)CCC3`, for which the growth was 12.6%.

For `COc1ccc(Nc2ccnc(NCCNc3ccnc4cc(Cl)ccc34)n2)cc1`, the growth was -16.6% (active).

For the compound `O=C(Nc1ccc(Cl)c([N+](=O)[O-])c1)Nc1nc2ccccc2s1`, the growth is 88.7%.

Take `COc1cc(C(=O)/C=C/c2cc(-c3cc(OC)c(OC)c(OC)c3)n[nH]2)cc(OC)c1OC`: the growth is 6.7% (active).

As for `CC(=O)N1C/C(=C/c2ccc(Cl)cc2)C(=O)/C(=C/c2ccc(Cl)cc2)C1`, the growth was -51.1% (active).

Consider `COc1cc(/C=N/NC(=O)c2ccccc2Nc2cccc(C(F)(F)F)c2)cc(OC)c1OC`, for which the growth was 177%.

As for `O=C1N=NC2=C1c1c3ccccc3c(O)n1CC2`, the growth is 93.2%.

Turning to `CS(=O)(=O)Nc1cccc(-c2cc(-c3ccccc3Cl)c(C#N)c(N)n2)c1`, the growth is 23.4%.

In the case of `N#Cc1ncc(-c2ccc(C(F)(F)F)cc2)c(NCc2cc(C(F)(F)F)cc(C(F)(F)F)c2)n1`, the growth is 40%.

For the origin of these results see PubChem BioAssay (NCI).
